In PubChem BioAssay (NCI):
This is part of a sample that, as a whole, favours compounds with a hit. Of some 83,000 tested, about 20% had one in any assay.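 Step 1: grow cells in 96-well plates. Step 2: add test compound at a single concentration. Step 3: incubate 48 h. Step 4: record percent growth.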 Unmarked numbers belong to inactive results. Active and inactive are the calls of the source. Rule for the calls: active = growth percent below 10; inactive = the rest.

Tests used:
Test in all cases: NCI-60 one-dose screen, 48 h (100 = growth as untreated, 0 = no growth, -100 = all killed)
Conditions in all cases: 10 µM
[1] = tested on: HT29 colon
[2] = tested on: SNB-75 CNS
[3] = tested on: SNB-19 CNS
[4] = tested on: U251 CNS
[5] = tested on: PC-3 prostate
[6] = tested on: SK-MEL-5 melanoma
[7] = tested on: UACC-62 melanoma
[8] = tested on: LOX IMVI melanoma
[9] = tested on: SK-MEL-28 melanoma
[10] = tested on: SK-MEL-2 melanoma

| SMILES | growth [1] | growth [2] | growth [3] | growth [4] | growth [5] | growth [6] | growth [7] | growth [8] | growth [9] | growth [10] |
| --- | --- | --- | --- | --- | --- | --- | --- | --- | --- | --- |
| COc1ccc2c(c1)/C(=C\c1c[nH]c3ccc(OC)cc13)C(=O)N2 | 24.9% | 46.7% | 77.3% | 56.2% | 60.6% | 46.3% | 39.3% | 35.9% | 71.7% | 33.4% |
| CC1CN(Cc2ccccc2)C(=O)NC1=O (stereo not given) | 109% | 106% | 92% | 108% | 92.7% | 106% | 96% | 103% | 114% | 102% |
| CCOC(=O)N1C=CC2C=CC1C1C=CC=CC2N1C(=O)OCC (stereo not given) | 94.8% | 80.4% | 94.1% | 93.5% | 90.1% | 84.1% | 91.6% | 102% | 87.8% | 90.9% |
| Cc1ccc(NC(=O)Nc2c(Cl)cccc2Cl)cn1 | 130% | 92.1% | 102% | 89.8% | 83.8% | 87.1% | 78.7% | 101% | 130% | 91.4% |
| CC(=O)N(C)c1ccc(Nc2ccc(Nc3ccc(N(C)C(C)=O)cc3)c3c2C(=O)c2ccccc2C3=O)cc1 | 68.6% | 73.9% | 88.4% | 77.3% | 38.3% | 79% | 88.8% | 55% | 106% | 82.8% |
| COc1cc(Nc2ccnc(NCCCNc3ccnc4cc(Cl)ccc34)n2)cc(OC)c1 | -31.9% (active) | -58.6% (active) | 2.03% (active) | -64.4% (active) | 26.1% | -100% (active) | -82.5% (active) | -82.5% (active) | -100% (active) | -81.6% (active) |
| COc1ccc2c(c1)O/C(=C\c1ccc([N+](=O)[O-])s1)C2=O | -12.3% (active) | 55.5% | 67.3% | 14.7% | 14% | 60% | 30.6% | 15.7% | 81.4% | 55.3% |
| CCN(CC)CCCOCCCNc1cc(OC)cc2cccnc12 | 96.1% | 94.7% | 91.4% | 91.5% | 86.6% | 96.4% | 82.1% | 90.2% | 103% | 107% |
| COc1cc(-c2cc(/C=C3\C(=O)Nc4cc(Cl)ccc43)[nH]n2)cc(OC)c1OC | 28.3% | -5.23% (active) | 46.7% | 40.4% | 4.7% (active) | -49.5% (active) | -51.5% (active) | 6.79% (active) | 19.9% | 51.9% |
| CC(=O)[C@H]1CC[C@H]2[C@@H]3CCC4=CC(=O)C=C[C@]4(C)[C@H]3CC[C@]12C | 96.2% | 90.3% | 114% | 95.1% | 87.7% | 82.5% | 80.3% | 88.6% | 109% | 102% |
| COc1ccc2c(c1)sc1nc(-c3ccccc3)c(-c3ccc(O)c(OC)c3)n12 | 21.5% | 77.6% | 80.4% | 41.7% | 82.3% | 55.5% | 66.2% | 61.5% | 73.6% | 49.8% |
